# The campaign covered roughly 48,000 compounds. About 13,000 (27%) showed an effect of 50% or more. Some of the results follow.
# Test system: Wolbachia pipientis
# Assay: Anti-Wolbachia Cell-Based Screen
# Assay type: functional
# Design: scale not given: in the data most compounds retested in dose-response had high values
# Details: 5 µM
row,Structure (SMILES),Percent Effect [%]
1,Cc1cnc(CN2CCN(c3ccnc(-c4ccccc4)n3)CC2)cn1,144.2
2,COC(=O)c1cc2c(OC)c(OC)c(OC)cc2[nH]1,120.2
3,CC(C)C(=O)NC1CCCc2nc(N3CCOCC3)ncc21 (centres undefined),72.33
4,CC(C)(C)c1nnc(CN2CCN(S(C)(=O)=O)CC2)o1,12.09
5,Cn1nc(CC(C)(C)C)cc1NC(=O)c1ccc2[nH]nnc2c1,-11.38
6,COc1ncccc1CNC(=O)c1cc(F)cc(Br)c1,12.35
7,CC(C)(C)c1coc([C@@H]2COCCN2Cc2csnn2)n1,-9.121
8,CC(C)(C)CC(=O)NC[C@H]1OC[C@@H](NCc2ccccn2)[C@@H]1O,-12.57
9,CCCc1n[nH]c(C2CN(C(=O)c3cc(C4CC4)on3)CCO2)n1 (centres undefined),114.4
10,CCn1cnnc1CCNC(=O)C(C)(C)c1cccc(Cl)c1,-6.534
11,Cc1cc(-c2nc(-c3cccc(CN4CCOCC4)c3)no2)no1,-11.24
12,CNc1cc(C)nc(N2CCC3(CC2)[C@H](O)C[C@@H]3O)n1,-5.411
13,O=C(N[C@@H]1CN(Cc2ccc3c(c2)OCO3)[C@@H]2CCCO[C@@H]21)C1CC1,-19.8
14,Cc1oc(C)c(C(=O)N2CCN(Cc3cscn3)CC2)c1C,159.3
15,CN(C)S(=O)(=O)N1CC[C@]2(C[C@H](OCc3ccccn3)CO2)C1.O=C(O)C(F)(F)F,14.62
16,O=C(c1cscn1)N1C[C@H](OCc2cccnc2)[C@H]2COC[C@H]21,102.7
17,O=C(Nc1ccc(-n2cncn2)nc1)N(CC1CCOC1)C1CC1 (centres undefined),3.822
18,Oc1nc(-c2cnccn2)nc2c1CCN(Cc1ccccn1)C2,89.8
19,CC1CCCN(C(=O)CCc2cccnc2)C1 (centres undefined),-4.583
20,COc1ncnc2c1CCN(C(=O)NCc1cccc(F)c1)CC2,-12.16
21,Cc1cc(NC2CCN(c3ccccc3)C2)n2ncnc2n1 (centres undefined),-12.56
22,CCN(CC)S(=O)(=O)N1C[C@@H]2CC[C@H](C1)N(Cc1cscn1)C2=O,-30.66
23,O=C(c1ccn(-c2cccc(F)c2)n1)N1CCN(CCO)CC1,-27.1
24,CN(Cc1cc(Br)cn1C)C(=O)c1ccon1,-0.2013
25,c1ccc(-c2n[nH]c(CCNc3nnc(C4CCC4)o3)n2)cc1,-23.29

row,Structure (SMILES),Percent Effect [%]
1,Cn1cccc1C1CCCN1Cc1noc(C(C)(C)C)n1 (centres undefined),89.29
2,CC(C)c1noc(CCC(=O)Nc2cc(F)ccc2F)n1,6.757
3,Cc1c[nH]c(CN2CCCCC2CCn2ccnc2C)c(C)c1=O (centres undefined),-47.12
4,Cn1cnc2c1C(COCC1CC1)CN(C(=O)c1ccsc1)C2 (centres undefined),-2.938
5,CCN(C(=O)c1ccc2nnc(C3CCN(C)C3)n2c1)C(C)C.O=C(O)C(F)(F)F (centres undefined),-13.6
6,O=C(NCc1csc2ccc(Cl)cc12)c1cc2n(n1)CCNC2,87.95
7,Cc1ccc(C(=O)NCCNC(=O)c2cncnc2C(C)C)cc1F,15.15
8,CCc1nc(N2CCCC(CO)(CCOC)C2)ncc1C (centres undefined),2.131
9,CC(Nc1cccc(Oc2ccc(C#N)cn2)c1)C(=O)NC1CC1 (centres undefined),4.844
10,Cc1nccn1CCCN1CCC2(CCC(=O)N(CC3CC3)C2)CC1,94.75
11,CCN(C)CC(=O)N1CCN(Cc2ccccc2)[C@@H]2CS(=O)(=O)C[C@@H]21,-19.14
12,CCn1nc(CC(C)C)cc1C(=O)N1CCC2(CC1)[C@H](O)C[C@@H]2O,-14.19
13,Cc1ncsc1C(=O)NCCOc1ncc(Cl)cc1Cl,21.09
14,CC(C)[C@@H]1CN(Cc2cnc(C3CCCCC3)nc2)C[C@H]1C(=O)O,-8.433
15,CC(NC(=O)COc1nc(C(C)(C)C)no1)c1ccco1 (centres undefined),8.75
16,CCS(=O)(=O)c1ccc(N2CCC(NC(=O)c3ccccn3)CC2)cc1,1.284
17,CNC(=O)C1CCN(C(=O)c2ccn(-c3ccc(F)cc3)n2)CC1,-2.487
18,CCNC(=O)CCC(=O)NC(Cc1ccccc1)c1sccc1C (centres undefined),-7.516
19,COCC(=O)N1CCCC(COc2ccccc2C)C1 (centres undefined),-17.48
20,CNC(=O)CN(C)c1cncc(OCC(C)C)n1,-2.547
21,O=C(N1CCOCC1)N1C[C@@H]2OCCN(C(=O)c3ccco3)[C@@H]2C1,-0.4256
22,Cc1ccc(O)c(C(=O)N2CCCC(NC(=O)C(C)C)C2)c1 (centres undefined),85.08
23,CCCC1C=CCN1C(=O)c1cc(COc2ccc3c(c2)OCO3)[nH]n1 (centres undefined),106.8
24,CCN1CCN(C2CCN(Cc3noc(C)n3)CC2)C1=O,2.974
25,CC(C)N1CCCn2nc(C(=O)NCCc3c[nH]cn3)cc2C1,-16.95

row,Structure (SMILES),Percent Effect [%]
1,CC(C)(C)c1nnc(CN2CCCC(Cn3cncn3)C2)o1 (centres undefined),3.207
2,Cc1nn(C)c(Oc2cccnc2)c1NC(=O)C1CCCO1 (centres undefined),5.234
3,CCCSCC(=O)N1CCC2(CC1)CC(c1ccccc1)CN(C)C2 (centres undefined),-4.07
4,Cc1ccc(C2(C(=O)N3CCC(n4cc(C(C)O)nn4)CC3)CC2)cc1 (centres undefined),-9.43
5,CCS(=O)(=O)N1CCO[C@H]2[C@H](Oc3ncccc3F)CC[C@@H]21.O=C(O)C(F)(F)F,5.015
6,CN1CCC(CNC(=O)c2cccc(C(F)(F)F)c2)c2ccccc21 (centres undefined),-15.52
7,c1ccc(CNCC2Cn3nncc3CO2)nc1 (centres undefined),-9.384
8,O=C(NCCc1ccn(-c2ccc(F)cc2)n1)C1CCCOC1 (centres undefined),-15.61
9,Nc1nccc(C2CCN(CC3CC3)C2)n1 (centres undefined),123.6
10,O=C(CCCc1ccccn1)N1CCC(n2cccc2)CC1,17.05
11,CCc1cnc(N2CCc3ncnc(N4CCN(C)CC4)c3CC2)nc1.O=C(O)C(F)(F)F,-0.8279
12,CC(=O)N1CCCC2(C1)CN(c1ncc(C)cn1)CCO2.O=C(O)C(F)(F)F (centres undefined),-4.18
13,CCn1ncnc1C(C)NC(=O)C1CCN(Cc2ccco2)CC1 (centres undefined),-16.37
14,Cc1cn2nc(N3CCCN(Cc4noc(C)n4)CC3)sc2n1,4.27
15,Cc1nn(C)c(N(C)C)c1CNCCCN(C)S(C)(=O)=O,-15.04
16,CCn1c(C)nnc1CN(C)C1CCN(CCS(=O)(=O)CC)C1 (centres undefined),144.9
17,Cc1ncccc1C(=O)N1CCC2(CCc3ccccc3C(=O)N2)C1 (centres undefined),98.8
18,CN(CC1CCCN(S(C)(=O)=O)C1)c1cnn(C)c1 (centres undefined),7.496
19,COc1ccc(-c2nc(CN3CCN(CCO)CC3)co2)cc1,6.071
20,Cn1cnnc1Sc1ccc(NC(=O)C2CC2)cc1Cl,-0.08341
21,COc1ccc(OCc2nc(C(=O)N3CC[C@H](O)[C@@H](O)C3)co2)cc1,-2.37
22,CC(C)(C)N1CCCN(C(=O)c2csc(S(N)(=O)=O)c2)CC1,4.518
23,c1ccc(N2CCCC(c3nc(-c4cccnn4)no3)C2)nc1 (centres undefined),-11.75
24,c1cc(-c2noc([C@@H]3CCCN3C3CCC3)n2)cc(N2CCCC2)n1,-5.247
25,O=C(CCNS(=O)(=O)c1ccccc1)NCc1ccoc1,-4.508

row,Structure (SMILES),Percent Effect [%]
1,CCCC(O)CN1CC(C)(C)CN(C(=O)c2ccc(Cl)cc2)CC1=O (centres undefined),78.76
2,Cc1ccc(CNC2(Cc3cc(-c4ccccn4)on3)COC2)o1,-9.349
3,Cc1cc(-c2nnn(CCNS(C)(=O)=O)n2)ccc1F,-4.563
4,OCCOc1nc(-c2ccccc2Cl)no1,-14.24
5,CCN(c1ccc(C(=O)N2CCC(C(N)=O)CC2)cc1)S(=O)(=O)CC,125.1
6,CCC1COCCN1C(=O)NCc1cccc(-c2cnn(C)c2)c1 (centres undefined),-16.85
7,COCCNS(=O)(=O)c1ccc(Cl)c(C(=O)N(C)Cc2ccsc2)c1,14.25
8,CCc1ncc(CN2CCc3nc4sc(C)cc4c(=O)n3CC2)cn1,98.79
9,O=C(c1ccccc1)N1CC(C(=O)N2CCOCC2)C2(CCOCC2)C1 (centres undefined),-41.49
10,Cl.OC[C@H]1CC[C@]2(CC1)CN(Cc1ccsc1)Cc1ccccc1O2,114.5
11,CCCC1c2cccn2CCN1S(=O)(=O)N1CCOCC1 (centres undefined),118.3
12,CCn1ncc2c1C(COCC1CC1)CN(S(=O)(=O)N(C)C)C2.O=C(O)C(F)(F)F (centres undefined),4.655
13,Cc1noc(-c2cnc(NCC3CCCO3)nc2-c2ccco2)c1C (centres undefined),115.5
14,c1ccc(-c2nc(CNC3CCCN(c4cccnn4)C3)no2)cc1 (centres undefined),-14.96
15,CCn1nc(C)cc1C(=O)NCc1noc(C(C)(C)C)n1,104.1
16,CN(C)c1cc(CC(NC(=O)C2CC2)c2ccccc2)nc(C2CC2)n1 (centres undefined),92.65
17,CCCC(=O)N1CCC(c2cc[nH]n2)C1 (centres undefined),112.5
18,CCc1ccc(-c2c(C)c(-c3cnn(C)c3)nc(N)c2C#N)o1,7.382
19,Cc1cnn(CC(=O)N2CCCN(c3ncccc3C#N)CC2)c1,99.25
20,C[C@]1(O)CN(Cc2ncc[nH]2)CC[C@@H]1Oc1cccc(F)c1,143.6
21,CC(C)NC(=O)N1CCCC2(CC(C(=O)Nc3ccccc3)=NO2)C1 (centres undefined),111.3
22,Cc1cc(NC(=O)Nc2ccc3c(ccn3CCN(C)C)c2)n(C)n1,0.0592
23,Cc1nc2cc(C(=O)N3CCn4c(nnc4C4CC4)C3)ccc2s1,86.87
24,N#Cc1ccc(OCCCN2CCOC(Cn3cncn3)C2)cc1 (centres undefined),94.1
